From PubChem BioAssay AID626 (Vanderbilt High Throughput Screening Facility, 2007)
Screen size: about 64,000 compounds; about 1,900 (3%) were called active. What follows is part of a selection rich in actives, with near analogues and random picks from the rest. Values without a mark were called inactive.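 How the source made its calls: active means fluorescence rise, raw or as B-score row- and column-corrected plate score, outside the 99.7% band of its plate's samples, either direction; inactive means the rest.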

These compounds were tested on Muscarinic acetylcholine receptor M1 (assay: direct activation of M1 receptor calcium signal – CHO-M1 cells, Fluo-4 calcium, agonist mode, primary screen (AID 626)). Conditions: Fluo-4 calcium fluorescence, at 10 µM, active compounds read high.

| SMILES | B-score |
| --- | --- |
| CCN1CCCC1CNc1ncnc2c1[nH]c1ccc(F)cc12 (configuration not stated) | 0.0374 |
| COc1ccc(C2C(C(=O)N3CCN(c4ccc(OC)cc4)CC3)c3ccccc3C(=O)N2C)cc1 (configuration not stated) | 4.34 (active) |
| CCC1=C(C(=O)OC)C(c2cc(OC)ccc2OC)C(C#N)=C(N)O1 (configuration not stated) | -0.762 |
| CCC(C(=O)NC1CCCC1)N(C(=O)c1snc(C(N)=O)c1N)c1ccc2c(c1)OCCO2 (configuration not stated) | -0.647 |
| CCOC(=O)C1CCCN(C(=O)Cn2ncc3c(=O)oc4ccc(C)cc4c32)C1 (configuration not stated) | -0.657 |
| O=C(CSc1nc2ccccc2o1)N1CCN(c2ccccc2)CC1 | -0.706 |
| CN(C)c1ccc(NC(=O)c2ccncc2)c2ccccc12 | 0.268 |
| N#Cc1nc(-c2ccc(OCc3ccccc3)cc2)oc1NCCCN1CCOCC1 | 1.06 |
| Cc1nc(CNS(=O)(=O)c2cccnc2)cs1 | 0.163 |
| COC(=O)c1cc(C(=O)CSc2nc(C)cc(C)n2)ccc1O | -0.00415 |
| CCOC(=O)c1ccccc1NC(=O)CC1Nc2ccccc2NC1=O (configuration not stated) | 14.3 (active) |
| CC1=NCCN1S(=O)(=O)c1ccc(Br)c(C)c1 | 0.66 |
| COc1ccc(N2CCN(C(=O)CSc3nc4cc(OC)c(OC)cc4cc3C#N)CC2)cc1 | -0.487 |
| COc1cc(NS(=O)(=O)c2ccccc2)ccc1-n1nc(C)cc1C | -0.04 |
| CCCc1cc(=O)[nH]c(SCC(=O)OCc2ccccc2)n1 | -0.24 |
| O=C(CSc1nc2ccccc2o1)N1CCN(c2ccc(Cl)cc2)CC1 | 20.1 (active) |
| COc1c(F)c(F)c(-c2csc(N)n2)c(F)c1F | -0.0216 |
| O=C(COc1cccc(-n2cnnn2)c1)NCCC1=CCCCC1 | -0.532 |
| COc1ccc(C(=O)OCC(=O)c2ccc(C)c(S(=O)(=O)N3CCOCC3)c2)cc1OC | 11.4 (active) |
| O=C(CC(Cc1ccccc1)C(=O)O)NCCc1ccc2c(c1)OCO2 (configuration not stated) | -0.0151 |
| Cc1nn2c(c1-c1ccccc1)N=C(c1ccco1)CC2c1ccccc1 (configuration not stated) | 5.88 (active) |
| O=C(CN(Cc1ccccc1)C(=O)c1ccc2c(c1)OCCO2)NCc1ccc2c(c1)OCO2 | 0.89 |
| COc1ccc(N(CC(=O)NC(C)(C)C)C(=O)c2ccco2)cc1 | 3.36 (active) |
| c1cnn(-c2cc(N3CCOCC3)ncn2)c1 | -2.54 (active) |
| CCOc1ccc(NCCC(=O)c2ccc3c(c2)OCO3)cc1 | -0.0168 |
| COc1ccc(CNC(=O)c2cc3c(=O)n4ccccc4nc3n(CC3CCCO3)c2=N)cc1 (configuration not stated) | 0.00619 |

| SMILES | B-score |
| --- | --- |
| C=CCn1c2ccccc2c2nnc(SC(CC)C(=O)Nc3nc(C)c(C(=O)OCC)s3)nc21 (configuration not stated) | 1.41 |
| CC(=O)NC1CC2CCCC(C1)N2CC(=O)Nc1ccccc1 (configuration not stated) | -1.24 |
| CCOC(=O)CNC(=O)CN1C(=O)CCSc2ccccc21 | -0.158 |
| Cc1nc2c(c(=O)n1Cc1ccco1)c1nc3ccccc3nc1n2Cc1ccccc1 | -1.33 |
| CS(=O)(=O)c1ccc2nc(NC(=O)C3CCCCC3)sc2c1 | 0.229 |
| C(=N\n1cnnc1)/c1cccnc1 | 7.81 (active) |
| O=C(Nc1ccncc1)c1cc2ccccc2o1 | -0.306 |
| CC1=NC2(CCCc3c2no[n+]3[O-])N(O)C1(C)C (configuration not stated) | -0.303 |
| CCCOC(=O)Nc1ccccc1C(N)=O | -0.00513 |
| Cn1c(=O)c2c(ncn2CC(=O)N2CCN(c3ccccc3)CC2)n(C)c1=O | 0.437 |
| CCOc1ccc2nc(N3CCCN(C(=O)Nc4ccccc4C)CC3)c(C#N)cc2c1 | 49.3 (active) |
| Cc1ccc(C(=O)COc2cccc(NC(=O)c3ccco3)c2)cc1 | 1.03 (active) |
| COc1ccccc1NC1=NC2(CCCC2)N=C(N)N1 | 0.458 |
| N#C/C=C\Oc1ccc(Cl)cc1N | 0.000464 |
| CCOC(=O)N1CC=C2C(C#N)=C(N)C(C#N)(C#N)[C@H](c3cccs3)[C@H]2C1 | 3.8 |
| COC(=O)c1cn(C)c2ccc(S(=O)(=O)N3CC(C)CC(C)C3)cc2c1=O (configuration not stated) | -0.784 |
| CCNS(=O)(=O)c1ccc(NC(=O)Nc2cccc(OC)c2)cc1 | 2.45 |
| NS(=O)(=O)c1ccc(NS(=O)(=O)/C=C/c2ccccc2)cc1 | -0.0855 |
| COc1ncnc2c1N=C1CC(C)(C)CC(N)=C1S2 | 39.7 (active) |
| COc1ccc(CCNC(=O)c2ccco2)cc1 | 78.9 (active) |
| CCOC(=O)N1CCC(C(N)=O)CC1 | -0.221 |
| Cc1noc(C)c1C(=O)OCC(=O)/C=C1\N(C)c2ccccc2C1(C)C | -1.21 |
| Cc1nnc(SCCCn2c(N3CCCCC3)nc3c2c(=O)[nH]c(=O)n3C)s1 | -0.0644 |
| CS(=O)(=O)N(CC(=O)N1CCOCC1)c1ccc2c3c(cccc13)CC2 | 0.155 |
| CC(=O)c1c(C)c[nH]c1C | 0.323 |
| CCC(=O)N1c2ccc(S(=O)(=O)CCC(=O)N3CCN(c4ccccc4)CC3)cc2CC1C (configuration not stated) | -2.01 |

| SMILES | B-score |
| --- | --- |
| COC(=O)c1ccccc1NC(=O)CN(Cc1ccccc1)S(C)(=O)=O | 0.117 |
| Cc1ccnc(NC(=O)c2ccc(NC(=O)c3ccco3)cc2)c1 | 1.71 |
| Nc1ccc(SCCN2C(=O)c3ccccc3C2=O)cc1 | 13.8 (active) |
| O=C(c1cn(-c2ccccc2)nc1-c1cccnc1)N1CCCCC1 | 0.178 |
| Cc1cc(NC(=O)COC(=O)c2ccc(F)c(S(=O)(=O)N3CCOCC3)c2)no1 | 0.164 |
| CCOc1cccc(-n2nnnc2-c2ccc(OC)cc2)c1 | -0.152 |
| Cc1cccn2c(=O)c3cc(C#N)c(=O)n(CCCN4CCOCC4)c3nc12 | -0.675 |
| CSCCC(NC(=O)c1ccc(=O)n(C)n1)c1nc2ccccc2[nH]1 (configuration not stated) | -1.57 |
| O=C(CC1Oc2ccccc2NC1=O)NCCCN1CCN(Cc2ccccc2)CC1 (configuration not stated) | -0.153 |
| CC1=C2C(=O)OC(c3ccoc3)C2(C)CCC1 (configuration not stated) | -1.22 |
| COc1cccc2c(C)c(C(=O)O)[nH]c12 | -2.07 (active) |
| COc1ccc(-c2nn(-c3ccccc3)cc2C(=O)Nc2nc(CC(C)=O)ns2)cc1 | 0.649 |
| CCOC(=O)N1CCN(Cc2oc(CO)cc(=O)c2O)CC1 | 0.262 |
| CN1CCN(S(=O)(=O)c2ccc(NC(=O)c3ccco3)cc2)CC1 | 0.741 |
| Cc1ccc(C(=O)Nc2ccccc2C(=O)NC2CCCCC2)cc1S(=O)(=O)N1CCOCC1 | -0.515 |
| c1n[nH]c(NCc2ccc3c(c2)OCO3)n1 | 2.68 (active) |
| COc1ccc(C(C(O)C(=O)c2c[nH]c3ccccc23)N2CCN(c3ccccc3)CC2)cc1 (configuration not stated) | 3.3 (active) |
| Cc1ccc(-n2ncc3c(N4CCN(c5ccc(F)cc5)CC4)ncnc32)c(C)c1 | -0.824 |
| COc1ccccc1Nc1nc(N)nc(CN(C)C2CCCCC2)n1 | 0.169 |
| CC(C)(C)c1cc(CN2CCN(CCC#N)CC2)cc(C(C)(C)C)c1O | 25.1 (active) |
| O=C(C1CCC1)N1CCc2cc(S(=O)(=O)NCc3cccnc3)ccc21 | -2.04 |
| CCOc1ccc(S(=O)(=O)N(CC(=O)O)c2ccccc2)cc1 | 0.254 |
| NC(=S)c1ccc(C(N)=S)o1 | 2.43 |
| Cc1nnc(SCC(=O)NCc2cccs2)[nH]c1=O | 0.134 |
| O=C(O)CCC(=O)NCc1ccc2[nH]c3c(c2c1)CCCC3 | 1.3 |
| COc1ccc(-c2cn3ccsc3n2)cc1 | 0.708 |

| SMILES | B-score |
| --- | --- |
| CCCc1cc(=O)oc2c(C)c(O)c(CN3CCCCC3)cc12 | 0.177 |
| CC1Cc2ccccc2N1C(=O)CSc1nc2ccccc2o1 (configuration not stated) | 0.106 |
| CCOC(=O)C1CCN(C(=O)c2oc3ccc(S(=O)(=O)N4CCCCCC4)cc3c2C)CC1 | 1.57 |
| COc1cccc(-c2nn(C)c3sc(C(=O)N4CCN(c5ccccc5)CC4)cc23)c1 | -0.654 |
| Cc1ccc(-c2csc3nnc(SCC(=O)NCc4ccco4)n23)cc1 | 0.495 |
| O=C(Nc1ccccc1)c1cccnc1Nc1ccccc1 | 1.29 |
| COc1ccccc1NC(=O)CSc1nc2sc(C)c(C)c2c(=O)n1Cc1ccco1 | -1.75 |
| Fc1ccc2[nH]c3c(N4CCSCC4)ncnc3c2c1 | 12.1 (active) |
| CCOC(=O)C1CCN(C(=O)C2CCN(S(=O)(=O)c3c(C)noc3C)CC2)CC1 | -0.00598 |
| CCOc1ccc(Nc2oc(Cc3ccccc3)nc2C#N)cc1 | 0.194 |
| O=C(c1ccc(=O)[nH]c1)N(Cc1ccco1)C1(C(=O)NC2CCCCC2)CCCCC1 | 0.118 |
| CCCOC(=O)c1cc2ccccc2oc1=O | -0.13 |
| COc1ccc(-c2nnco2)cc1OC | 0.77 |
| Cn1c(SCC(=O)c2cccs2)nnc1-c1ccco1 | -0.304 |
| CCN(CC)c1ccc2cc(C(=O)O)c(=O)oc2c1 | 17.2 (active) |
| COc1ccccc1NC(=O)C1=C(C)NC2=C(C(=O)CCC2)C1c1ccc(C)o1 (configuration not stated) | -0.692 |
| COc1cccc(N2C(=O)C3CCCN3C2c2ccc(F)cc2)c1 (configuration not stated) | -0.0377 |
| C=C1c2cc(CC)ccc2NC(=O)N1c1ccc(C)cc1 | -1.17 |
| O=C(NCCc1ccc2c(c1)OCCO2)c1cc2ccccc2o1 | 5.92 (active) |
| CCCCn1c(SCC(=O)NCC2CCCO2)nc2ccc(N3CCOCC3)cc2c1=O (configuration not stated) | 0.658 |
| Cc1ccc(CNC(=O)CN2CCN(Cc3ccc(Cl)cc3)C2=O)cc1 | -0.559 |
| O=C(Nc1ccc(-c2nnc(-c3ccccc3)o2)cc1)C1CCCO1 (configuration not stated) | 0.124 |
| O=C(Nc1ccon1)c1cccc(Cl)c1 | -0.792 |
| COc1cccc(OCCOc2cccc(/C=N/n3cnnc3)c2)c1 | 0.112 |
